In PubChem BioAssay (Tox21):
Records with an inconclusive call do not appear. Active and inactive are the calls of the source. Unless noted, the call rests on the fitted dose curve; in most records, active means well fitted curve in the direction sought with a large enough effect in the repeat runs; inconclusive means weak or mixed curves; inactive means no such curve, though single readings can be large; an effect the other way counts as inactive or inconclusive.

Legend:
[1] = A CellTox Green Cytotoxicity Assay to monitor cytotoxicity in HEK293 cells - 32 hour (AID 1224881); further: nearly all actives have a fitted effect of over 40% in size
In short: (§1)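 HEK293 cells, 600/well, were preincubated 5 hours and then exposed to compounds at 37 C for up to 40 hours. A cell-impermeant cyanine dye staining dead-cell DNA was read by fluorescence at 0, 8, 16, 24, 32 and 40 h time points.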

[2] = A CellTox Green Cytotoxicity Assay to monitor cytotoxicity in HepG2 cells - 0 hour (AID 1224882); further: nearly all actives have a fitted effect of over 35% in size
In short: (§2)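 HepG2 cells, 600/well, preincubated 5 h with CellTox Green dye, then exposed to Tox21 compounds in DMSO at 37 C for up to 40 h. Dead-cell DNA fluorescence read at the indicated time point.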

[3] = A CellTox Green Cytotoxicity Assay to monitor cytotoxicity in HepG2 cells - 32 hour (AID 1224883); further: nearly all actives have a fitted effect of over 50% in size
In short: as §2

[4] = A CellTox Green Cytotoxicity Assay to monitor cytotoxicity in HEK293 cells - 8 hour (AID 1224884); further: nearly all actives have a fitted effect of over 35% in size
In short: as §1

[5] = qHTS RealTime-Glo MT Cell Viability Assay in HepG2 cells - 16 hour (AID 1224885); further: nearly all actives have a fitted effect of over 50% in size
In short: (§3)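 HepG2 cells (600/well) were dispensed with RealTime-Glo reagents, incubated 5 h at 37 °C, then treated with compounds in DMSO for up to 40 h. Nonlytic NanoLuc luminescence reflecting viable cells was read at each stated time point.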

[6] = qHTS RealTime-Glo MT Cell Viability Assay in HEK293 cells - 24 hour (AID 1224886); further: top concentration of the series differs between compounds; nearly all actives have a fitted effect of over 50% in size
In short: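 HEK293 cells seeded with NanoLuc/prosubstrate reagent, rested 5 h at 37 C, then dosed and kept at 37 C up to 40 h. Nonlytic real-time luminescence from viable cells read at 0, 8, 16, 24, 32 and 40 h.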

[7] = qHTS RealTime-Glo MT Cell Viability Assay in HEK293 cells - 8 hour (AID 1224887); further: top concentration of the series differs between compounds; nearly all actives have a fitted effect of over 50% in size
In short: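 600 cells/well were plated with the nonlytic NanoLuc/prosubstrate reagent, pre-incubated 5 h, then given 23 nL of compound in DMSO. Incubation at 37 C for 40 h, with luminescence from viable-cell-reduced substrate read repeatedly from 0 h.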

[8] = A CellTox Green Cytotoxicity Assay to monitor cytotoxicity in HEK293 cells - 16 hour (AID 1224888); further: nearly all actives have a fitted effect of over 35% in size
In short: as §1

[9] = qHTS RealTime-Glo MT Cell Viability Assay in HepG2 cells - 0 hour (AID 1224889); further: nearly all actives have a fitted effect of over 50% in size
In short: as §3

[10] = A CellTox Green Cytotoxicity Assay to monitor cytotoxicity in HepG2 cells - 8 hour (AID 1224890); further: nearly all actives have a fitted effect of over 45% in size
In short: as §2

[11] = qHTS assay to identify small molecule antagonists of the estrogen receptor alpha (ER-alpha) signaling pathway using the BG1 cell line in the presence of 0.1 nM 17-beta-estradiol - cell viability counter screen (AID 1259241); further: nearly all actives have a fitted effect of over 40% in size
In short: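 Viability in VM7Luc4E2 cells after 22 hr compound exposure under 0.1 nM 17beta-estradiol stimulation, by CellTiter-Fluor.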

[12] = qHTS assay to identify small molecule antagonists of the androgen receptor (AR) signaling pathway using the MDA cell line in the presence of 0.5 nM R1881 - cell viability counter screen (AID 1259242); further: nearly all actives have a fitted effect of over 45% in size
In short: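 MDA-kb2 cells (MMTV-luciferase, AR/GR responsive) were treated with compounds plus 0.5 nM R1881 (final) for 16 hr at 37C, 0% CO2. Viability was then read in the same wells as live-cell protease fluorescence (CellTiter-Fluor, 30 min).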

[13] = target: Estrogen receptor (Homo sapiens) (UniProt P03372); experiment: qHTS assay to identify small molecule antagonists of the estrogen receptor alpha (ER-alpha) signaling pathway using the BG1 cell line in the presence of 0.1 nM 17-beta-estradiol (AID 1259244); further: nearly all actives have a fitted effect of over 50% in size
In short: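 VM7Luc4E2 cells (endogenous full-length ER-alpha, 4×ERE-luciferase), kept 5 days in phenol red-free, charcoal-stripped FBS medium; 4,000 cells/well. Compounds added with 0.1 nM (final) 17beta-estradiol, 22 hr at 37C; luminescence read with ONE-Glo after 30 min.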

[14] = qHTS assay to identify small molecule HDAC inhibitors (AID 1259364); further: top concentration of the series differs between compounds; nearly all actives have a fitted effect of over 45% in size
In short: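 Wild-type HCT-116 cells, plated overnight at 37 C, exposed to compounds 2 hr at 37 C; luminogenic HDAC-Glo substrate then added 30 min at room temperature. Luminescence reports relative endogenous class I/II HDAC activity.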

[15] = qHTS assay to identify small molecule HDAC inhibitors - cell viability counter screen (AID 1259365)
In short: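 Cytotoxicity was gauged in wild-type HCT-116 cells after a brief 2hr treatment with DMSO-dissolved compounds at 37C and 5% CO2, using CellTiter-Glo luminescence developed for 30min at room temperature.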

[16] = qHTS assay to identify small molecule agonists of the sonic hedgehog signaling (Shh) pathway - cell viability counter screen (AID 1259366); further: nearly all actives have a fitted effect of over 50% in size
In short: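 Stable Gli1-Luc NIH/3T3 clone, 2,000 cells/well. Compound exposure 24hr at 37C. Read-out: CellTiter-Fluor fluorescence.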

[17] = qHTS assay to identify small molecule antagonists of the sonic hedgehog signaling (Shh) pathway - cell viability counter screen (AID 1259367); further: nearly all actives have a fitted effect of over 55% in size
In short: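 NIH/3T3-derived Gli1-Luc reporter cells (2,000 per well) rested 4 hr at 37 C, then received DMSO compounds plus conditioned medium. After 23 hr of treatment, CellTiter-Fluor was added for 1 hr at 37C and fluorescence read.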

[18] = qHTS assay to identify small molecule agonists of the sonic hedgehog signaling (Shh) pathway (AID 1259368; calls by dose curve;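 further: NIH/3T3-derived 3T3Gli1-Luc cells carrying a stable Gli1-driven firefly luciferase reporter; series mostly up to about 92 µM; nearly all actives have a fitted effect of over 15% in size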)
In short: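 NIH/3T3-derived 3T3Gli1-Luc cells with stably integrated Gli1-driven firefly luciferase, 2,000 cells/well, compounds added after 4 hr. Incubated 24 hr at 37C, 5% CO2; luminescence read after 30 min with luciferase reagent at room temperature.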

[19] = target: Androgen receptor (Homo sapiens) (UniProt P10275); experiment: qHTS assay to identify small molecule antagonists of the androgen receptor (AR) signaling pathway using the MDA cell line in the presence of 0.5 nM R1881 (AID 1259243); further: nearly all actives have a fitted effect of over 50% in size
In short: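 MDA-kb2 cells (MMTV-luciferase, responsive to AR and GR) at 3,000/well, rested 5 h at 37C, 0% CO2, then given compounds plus 0.5 nM R1881 (final) for 16 hr. Luciferase read with ONE-Glo after 30 min at room temperature.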

[20] = qHTS assay to identify small molecule phospholipidosis (PLD) inducers (AID 1259344; active means well fitted curve in the direction sought with a large enough effect; an effect the other way counts as inactive or inconclusive)
In short: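 HepG2 cells on collagen I, attached 4 h at 37 C, were co-treated with compound and LipidTOX Red dye for 24 h at 37 C, then fixed with paraformaldehyde plus Hoechst 33342 and imaged by high-content microscopy for phospholipid accumulation.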

Measured: Potency

Estrogen receptor (Homo sapiens), sequence (P03372 whole entry, looked up): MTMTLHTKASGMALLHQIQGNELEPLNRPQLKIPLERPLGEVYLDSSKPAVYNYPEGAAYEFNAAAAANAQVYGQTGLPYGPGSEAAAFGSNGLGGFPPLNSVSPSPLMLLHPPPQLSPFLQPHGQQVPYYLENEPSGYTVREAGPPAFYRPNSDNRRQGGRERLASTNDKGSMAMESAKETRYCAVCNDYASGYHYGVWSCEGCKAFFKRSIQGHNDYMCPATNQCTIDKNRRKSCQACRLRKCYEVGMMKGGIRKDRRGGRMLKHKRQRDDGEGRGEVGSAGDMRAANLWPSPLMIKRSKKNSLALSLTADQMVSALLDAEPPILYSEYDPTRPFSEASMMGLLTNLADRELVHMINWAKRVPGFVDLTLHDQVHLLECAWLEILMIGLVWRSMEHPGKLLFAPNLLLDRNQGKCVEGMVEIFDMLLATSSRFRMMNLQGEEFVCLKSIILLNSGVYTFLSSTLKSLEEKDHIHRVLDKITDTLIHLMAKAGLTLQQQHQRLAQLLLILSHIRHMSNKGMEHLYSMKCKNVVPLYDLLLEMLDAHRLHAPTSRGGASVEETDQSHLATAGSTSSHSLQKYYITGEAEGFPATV
Androgen receptor (Homo sapiens), sequence (P10275 whole entry, looked up): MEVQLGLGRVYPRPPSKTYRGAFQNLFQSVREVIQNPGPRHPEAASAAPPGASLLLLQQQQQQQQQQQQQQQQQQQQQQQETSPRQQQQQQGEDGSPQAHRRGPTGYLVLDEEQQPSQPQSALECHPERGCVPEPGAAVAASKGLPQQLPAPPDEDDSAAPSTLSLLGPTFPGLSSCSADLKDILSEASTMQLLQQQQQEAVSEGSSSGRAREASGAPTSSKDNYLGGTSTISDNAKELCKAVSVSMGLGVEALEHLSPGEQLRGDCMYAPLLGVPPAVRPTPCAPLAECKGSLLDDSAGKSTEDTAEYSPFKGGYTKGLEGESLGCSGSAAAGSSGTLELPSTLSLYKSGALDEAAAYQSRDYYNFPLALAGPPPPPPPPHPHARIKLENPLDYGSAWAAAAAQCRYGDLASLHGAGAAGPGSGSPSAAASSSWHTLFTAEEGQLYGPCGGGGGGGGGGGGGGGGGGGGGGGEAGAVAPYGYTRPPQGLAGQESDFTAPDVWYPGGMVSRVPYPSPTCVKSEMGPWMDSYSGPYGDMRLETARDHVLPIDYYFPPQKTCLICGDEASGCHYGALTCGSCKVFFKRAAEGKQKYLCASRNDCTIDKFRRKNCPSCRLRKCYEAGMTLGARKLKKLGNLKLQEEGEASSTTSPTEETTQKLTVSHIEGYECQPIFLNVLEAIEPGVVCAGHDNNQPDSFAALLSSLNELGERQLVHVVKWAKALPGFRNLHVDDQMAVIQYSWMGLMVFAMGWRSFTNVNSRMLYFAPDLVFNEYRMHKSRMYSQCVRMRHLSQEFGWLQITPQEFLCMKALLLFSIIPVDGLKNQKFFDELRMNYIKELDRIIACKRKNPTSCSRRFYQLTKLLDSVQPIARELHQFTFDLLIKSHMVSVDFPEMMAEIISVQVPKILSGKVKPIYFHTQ

OCC(Cl)CCl (centres undefined)
not listed: [19] | [20]
inactive: all other assays above

O=C1CC(=O)NC(=O)N1
not listed: [19] | [20]
inactive: all other assays above

Cc1ccc(Cl)c(O)c1
not listed: [19] | [20]
inactive: all other assays above

O=C(Cl)C(Cl)(Cl)Cl
not listed: [8] | [19] | [20]
inactive: all other assays above

CC(C)[C@]12CC(=O)[C@H](C)[C@H]1C2
not listed: [13] | [18] | [19] | [20]
inactive: all other assays above

COc1cccc(C=O)c1
not listed: [19] | [20]
inactive: all other assays above

COc1ccc2c(C(=O)c3ccc(Cl)cc3)c(C)n(CC(=O)O)c2c1
not listed: [13] | [19] | [20]
inactive: all other assays above

CCOC(=O)C(SP(=S)(OC)OC)c1ccccc1 (centres undefined)
not listed: [9] | [13] | [19] | [20]
inactive: all other assays above

CC(Cl)(Cl)Cl
not listed: [13] | [18] | [19] | [20]
inactive: all other assays above

CC(Cc1ccccc1)NCCCCl (centres undefined)
not listed: [8] | [18] | [20]
inactive: all other assays above

O=[N+]([O-])c1cccc(CCl)c1
not listed: [13] | [19] | [20]
inactive: all other assays above

O=C(NC(=O)c1c(F)cccc1F)Nc1cc(Cl)c(F)c(Cl)c1F
not listed: [14] | [19] | [20]
inactive: all other assays above

CC(C)(C1CCC(O)CC1)C1CCC(O)CC1 (centres undefined)
not listed: [8] | [18] | [19] | [20]
inactive: all other assays above

CCC1(c2cccc(O)c2)CCCCN(C)C1 (centres undefined)
not listed: [13] | [17] | [19] | [20]
inactive: all other assays above

[P]#[In]
not listed: [13] | [19] | [20]
inactive: all other assays above

CC1=C2[C@H]3OC(=O)[C@@H](C)[C@@H]3CC[C@@]2(C)C=CC1=O
not listed: [13] | [19]
inactive: all other assays above

CCCCCCC1CCOC1=O (centres undefined)
not listed: [13] | [19] | [20]
inactive: all other assays above
